The source made the active and inactive calls.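 The calls were made as follows: active = TRPC6 cation channel blocked by over 30% at any dose tested, plus a fitted dose response curve; inactive = the rest.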
Target: Short transient receptor potential channel 6 (Mus musculus) (UniProt Q61143)
Assay: mouse TRPC6 channel inhibitors, SAR follow-up, HEK293 cells, membrane potential dye, set 2 (AID 504885)
Conditions: acetylcholine-stimulated; series mostly up to 20 µM; fluorescence ratio, lower = inhibition: at the top concentration

Sequence of Short transient receptor potential channel 6 (Mus musculus) (Q61143 whole entry, looked up): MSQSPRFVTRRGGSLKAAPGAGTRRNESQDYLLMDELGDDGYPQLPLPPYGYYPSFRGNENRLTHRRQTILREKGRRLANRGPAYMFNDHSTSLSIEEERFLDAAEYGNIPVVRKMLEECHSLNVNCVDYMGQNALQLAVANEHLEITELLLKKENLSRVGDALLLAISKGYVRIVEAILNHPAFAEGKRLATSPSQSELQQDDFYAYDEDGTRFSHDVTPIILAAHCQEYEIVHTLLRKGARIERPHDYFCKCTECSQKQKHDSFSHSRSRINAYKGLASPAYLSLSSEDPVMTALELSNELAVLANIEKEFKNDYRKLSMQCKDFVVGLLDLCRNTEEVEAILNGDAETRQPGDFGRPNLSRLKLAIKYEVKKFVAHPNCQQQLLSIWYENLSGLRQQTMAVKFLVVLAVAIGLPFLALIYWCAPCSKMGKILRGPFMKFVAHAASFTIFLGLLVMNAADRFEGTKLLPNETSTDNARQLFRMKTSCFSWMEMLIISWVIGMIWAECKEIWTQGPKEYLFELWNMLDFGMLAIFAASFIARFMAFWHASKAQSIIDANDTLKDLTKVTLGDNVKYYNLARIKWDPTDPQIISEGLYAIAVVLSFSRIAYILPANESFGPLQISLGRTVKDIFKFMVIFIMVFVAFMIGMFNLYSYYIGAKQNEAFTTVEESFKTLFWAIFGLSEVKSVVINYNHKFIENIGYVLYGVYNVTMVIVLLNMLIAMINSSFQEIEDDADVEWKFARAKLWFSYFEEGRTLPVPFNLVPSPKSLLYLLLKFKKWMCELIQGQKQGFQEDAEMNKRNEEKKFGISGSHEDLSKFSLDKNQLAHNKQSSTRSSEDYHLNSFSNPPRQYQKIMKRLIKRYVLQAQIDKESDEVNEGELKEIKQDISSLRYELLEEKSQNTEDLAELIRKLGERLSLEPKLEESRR

Structure (SMILES) | fluorescence ratio, lower = inhibition
CN1CCC(N2CCN(Cc3ccc4nsnc4c3)CC2CCO)CC1 (stereo not given) | 24.3 (inactive)
CC(C)CN1CCN(Cc2ccc3nsnc3c2)CC1CCO (stereo not given) | 17.5 (inactive)
Cc1cccc(CN2CCN(Cc3ccc4nsnc4c3)CC2CCO)n1 (stereo not given) | 20.3 (inactive)
CSCc1cc(N2CCOCC2)nc(-c2ccccn2)n1 | 22 (inactive)
O=S(=O)(Cc1cc(N2CCOCC2)nc(-c2ccccn2)n1)c1ccccc1 | 21.7 (inactive)
OCCC1CN(Cc2ccc3nsnc3c2)CCN1CCCc1ccccc1 (stereo not given) | 12.4 (inactive)
Cc1ccccc1CN1CCN(Cc2ccc3nsnc3c2)CC1CCO (stereo not given) | 17.6 (inactive)
CSCc1cc(N(C)c2ccccc2)nc(-c2ccccn2)n1 | 17.8 (inactive)
CC(C)N1CCC(N2CCN(Cc3ccc4nsnc4c3)CC2CCO)CC1 (stereo not given) | 22 (inactive)
CC(C)N1CCN(Cc2ccc3nsnc3c2)CC1CCO (stereo not given) | 20.9 (inactive)
CC(C)CCN1CCN(Cc2ccc3nsnc3c2)CC1CCO (stereo not given) | 16.6 (inactive)
O=S(=O)(Cc1cc(N2CCN(c3ccccc3)CC2)nc(-c2ccccn2)n1)c1ccccc1 | 24 (inactive)
CN1CCN(Cc2ccc3nsnc3c2)CC1CCO (stereo not given) | 23.7 (inactive)
Cc1ccc(C)c(N2CCN(C(=O)c3ccc4nsnc4c3)CC2)c1 | 18.7 (inactive)
Clc1ccc(SCc2cc(N3CCCCC3)nc(-c3ccccn3)n2)cc1 | 19.2 (inactive)

— PubChem BioAssay AID504885 (Johns Hopkins Ion Channel Center, 2011)
